Experimental data from PubChem BioAssay AID1159580 (chemical genetic matrix, 2015).
“And” between values parts separate entries of the source, which are not always exact repeats. Equal entries are not always repeated. In all, about 5,500 compounds went through this assay and about 2,000 (36%) were called active. About 18% were inconclusive and are not listed. Cut-off read from the data, not from the text of the source: active = normalized growth mostly below about 0.91 (no sharp cut-off); inconclusive = no clear call, values can overlap the other calls; inactive = mostly above about 0.92. This is one part of the list.

Assay: chemical genetic growth profiling, strain panel (AID 1159580);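 note: tested at 20 µM; growth read once vehicle control cultures reached saturation at 30 °C; 1 = growth at the plate median or of vehicle wells; lower values mean less growth of the strain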
Details: growth OD

Measured: normalized growth

c1ccc2c(c1)cc1ccc3cccc4ccc2c1c34
inactive: S. cerevisiae deletion strains, locus YAL013W, strain DEP1, active compounds read low 1.03 | S. cerevisiae deletion strains, locus YBR021W, strain FUR4, active compounds read low 1.05 | S. cerevisiae deletion strains, locus YBR229C, strain ROT2, active compounds read low 1.02 | S. cerevisiae deletion strains, locus YCL029C, strain bik1, active compounds read low 0.995 | S. cerevisiae deletion strains, locus YDL035C, strain GPR1, active compounds read low 1.03 | S. cerevisiae deletion strains, locus YDL074C, strain BRE1, active compounds read low 1.06 | S. cerevisiae deletion strains, locus YDL101C, strain DUN1, active compounds read low 1.03 | S. cerevisiae deletion strains, locus YDL134C, strain PPH21, active compounds read low 1.02 | S. cerevisiae deletion strains, locus YDL185W, strain tfp1, active compounds read low 0.995 | S. cerevisiae deletion strains, locus YDL192W, strain arf1, active compounds read low 0.994 | S. cerevisiae deletion strains, locus YDR101C, strain arx1, active compounds read low 0.995 | S. cerevisiae deletion strains, locus YDR150W, strain NUM1, active compounds read low 1.02 | S. cerevisiae deletion strains, locus YDR162C, strain NBP2, active compounds read low 1.03 | S. cerevisiae deletion strains, locus YDR318W, strain mcm21, active compounds read low 0.996 | S. cerevisiae deletion strains, locus YDR388W, active compounds read low 0.988 | S. cerevisiae deletion strains, locus YDR502C, strain sam2, active compounds read low 1.02 | S. cerevisiae deletion strains, locus YEL061C, strain CIN8, active compounds read low 1.02 | S. cerevisiae deletion strains, locus YER110C, active compounds read low 0.981 | S. cerevisiae deletion strains, locus YER155C, strain BEM2, active compounds read low 1.01 | S. cerevisiae deletion strains, locus YER167W, strain BCK2, active compounds read low 1.03 | S. cerevisiae deletion strains, locus YGL078C, strain dbp3, active compounds read low 0.988 | S. cerevisiae deletion strains, locus YGL086W, strain mad1, active compounds read low 0.993 | S. cerevisiae deletion strains, locus YGL248W, strain PDE1, active compounds read low 1.02 | S. cerevisiae deletion strains, locus YGR078C, strain PAC10, active compounds read low 1.03 | S. cerevisiae deletion strains, locus YGR135W, strain pre9, active compounds read low 1.01 | S. cerevisiae deletion strains, locus YGR229C, strain SMI1, active compounds read low 1.05 | S. cerevisiae deletion strains, locus YGR252W, strain gcn5, active compounds read low 1 | S. cerevisiae deletion strains, locus YHR030C, strain SLT2, active compounds read low 1.01 and 0.927 | S. cerevisiae deletion strains, locus YHR079C, strain IRE1 (second series), active compounds read low 0.982 | S. cerevisiae deletion strains, locus YHR079C, strain IRE1, active compounds read low 0.988 | S. cerevisiae deletion strains, locus YHR094C, strain hxt1, active compounds read low 0.993 | S. cerevisiae deletion strains, locus YHR129C, strain ARP1, active compounds read low 1.02 | S. cerevisiae deletion strains, locus YHR200W, strain rpn10, active compounds read low 0.998 | S. cerevisiae deletion strains, locus YIL066C, strain RNR3, active compounds read low 1.02 | S. cerevisiae deletion strains, locus YIL073C, strain SPO22, active compounds read low 1.02 | S. cerevisiae deletion strains, locus YIL125W, strain kgd1, active compounds read low 1.01 | S. cerevisiae deletion strains, locus YIR030C, strain dcg1, active compounds read low 0.991 | S. cerevisiae deletion strains, locus YJL095W, strain BCK1, active compounds read low 1.05 and 0.943 | S. cerevisiae deletion strains, locus YJL134W, strain LCB3, active compounds read low 1.01 | S. cerevisiae deletion strains, locus YJL168C, strain set2, active compounds read low 0.989 | S. cerevisiae deletion strains, locus YJL187C, strain SWE1 (second series), active compounds read low 1.03 | S. cerevisiae deletion strains, locus YJR043C, strain POL32, active compounds read low 1.06 | S. cerevisiae deletion strains, locus YJR066W, strain TOR1, active compounds read low 0.903 | S. cerevisiae deletion strains, locus YJR075W, strain HOC1, active compounds read low 1.02 | S. cerevisiae deletion strains, locus YKL009W, strain mrt4, active compounds read low 0.994 | S. cerevisiae deletion strains, locus YKL068W, active compounds read low 1 | S. cerevisiae deletion strains, locus YKL085W, strain MDH1 (second series), active compounds read low 1.01 | S. cerevisiae deletion strains, locus YKL085W, strain MDH1, active compounds read low 1.01 | S. cerevisiae deletion strains, locus YKL190W, strain CNB1, active compounds read low 1.01 | S. cerevisiae deletion strains, locus YKR001C, strain vps1, active compounds read low 0.994 | S. cerevisiae deletion strains, locus YLR039C, strain RIC1, active compounds read low 1.02 | S. cerevisiae deletion strains, locus YLR058C, strain SHM2, active compounds read low 1.02 | S. cerevisiae deletion strains, locus YLR102C, strain apc9, active compounds read low 0.99 | S. cerevisiae deletion strains, locus YLR113W, strain HOG1, active compounds read low 0.961 | S. cerevisiae deletion strains, locus YLR262C, strain YPT6, active compounds read low 1.04 | S. cerevisiae deletion strains, locus YLR268W, strain sec22, active compounds read low 1.01 | S. cerevisiae deletion strains, locus YLR330W, strain CHS5, active compounds read low 1.01 | S. cerevisiae deletion strains, locus YLR342W, strain FKS1 (second series), active compounds read low 1.01 | S. cerevisiae deletion strains, locus YLR371W, strain rom2, active compounds read low 0.994 | S. cerevisiae deletion strains, locus YLR418C, strain cdc73, active compounds read low 1.03 | S. cerevisiae deletion strains, locus YML016C, strain PPZ1, active compounds read low 1.02 | S. cerevisiae deletion strains, locus YML032C, strain rad52, active compounds read low 0.996 | S. cerevisiae deletion strains, locus YML124C, strain tub3, active compounds read low 0.996 | S. cerevisiae deletion strains, locus YMR078C, strain ctf18, active compounds read low 1.01 | S. cerevisiae deletion strains, locus YMR223W, strain ubp8, active compounds read low 1.01 | S. cerevisiae deletion strains, locus YMR263W, strain SAP30, active compounds read low 1.03 | S. cerevisiae deletion strains, locus YMR307W, strain GAS1, active compounds read low 1.02 | S. cerevisiae deletion strains, locus YNL067W, strain RPL9B, active compounds read low 1.04 | S. cerevisiae deletion strains, locus YNL128W, strain TEP1, active compounds read low 1.04 | S. cerevisiae deletion strains, locus YNL153C, strain GIM3, active compounds read low 1.02 | S. cerevisiae deletion strains, locus YNL183C, strain NPR1, active compounds read low 0.884 | S. cerevisiae deletion strains, locus YNL233W, strain BNI4, active compounds read low 1.03 | S. cerevisiae deletion strains, locus YNL250W, strain rad50, active compounds read low 0.998 | S. cerevisiae deletion strains, locus YNL271C, strain bni1, active compounds read low 1 | S. cerevisiae deletion strains, locus YNL298W, strain CLA4, active compounds read low 1.01 | S. cerevisiae deletion strains, locus YNL307C, strain MCK1, active compounds read low 0.993 | S. cerevisiae deletion strains, locus YNL322C, strain KRE1, active compounds read low 1.02 | S. cerevisiae deletion strains, locus YNR052C, strain pop2, active compounds read low 0.982 | S. cerevisiae deletion strains, locus YOL006C, strain TOP1, active compounds read low 1.04 | S. cerevisiae deletion strains, locus YOL012C, strain htz1 0.939 | S. cerevisiae deletion strains, locus YOL147C, strain pex11, active compounds read low 0.992 | S. cerevisiae deletion strains, locus YOR061W, strain CKA2, active compounds read low 1.01 | S. cerevisiae deletion strains, locus YOR069W, strain VPS5, active compounds read low 1.04 | S. cerevisiae deletion strains, locus YOR136W, strain idh2, active compounds read low 0.99 | S. cerevisiae deletion strains, locus YOR144C, strain elg1, active compounds read low 0.989 | S. cerevisiae deletion strains, locus YOR184W, strain ser1, active compounds read low 1.01 | S. cerevisiae deletion strains, locus YOR231W, strain MKK1, active compounds read low 0.979 | S. cerevisiae deletion strains, locus YOR316C, strain cot1, active compounds read low 0.992 | S. cerevisiae deletion strains, locus YPL055C, strain LGE1, active compounds read low 1.08 | S. cerevisiae deletion strains, locus YPL241C, strain CIN2, active compounds read low 1.03 | S. cerevisiae deletion strains, locus YPL256C, strain CLN2, active compounds read low 0.996 | S. cerevisiae deletion strains, locus YPR119W, strain clb2, active compounds read low 0.983 | S. cerevisiae deletion strains, locus YPR141C, strain kar3, active compounds read low 1 | S. cerevisiae deletion strains, locus YPR163C, strain tif3, active compounds read low 0.995 | S. cerevisiae deletion strains, locus YPR167C, strain met16, active compounds read low 1 | S. cerevisiae deletion strains, strain wtn01, active compounds read low 1.01 | S. cerevisiae strains, strain wild type, active compounds read low 1.01
